# Assays:
# Experiment in all cases: DAPPL (digital affinity profiling via proximity ligation, sequencing); 10 mM Tris-HCl pH 7.5, 50 mM NaCl, 1 mM DTT, 4% glycerol, room temperature, 30 min; GST-TFs on glutathione beads, 16-mer random dsDNA library, 0.1% formaldehyde crosslink after washing; high values mean tight binding
# [1] = molecular target: T1, FEV (Homo sapiens, UniProt Q99581 1-238); settings: protein: recombinant; tags: N-terminal GST; dsDNA, one strand shown
# T1 sequence: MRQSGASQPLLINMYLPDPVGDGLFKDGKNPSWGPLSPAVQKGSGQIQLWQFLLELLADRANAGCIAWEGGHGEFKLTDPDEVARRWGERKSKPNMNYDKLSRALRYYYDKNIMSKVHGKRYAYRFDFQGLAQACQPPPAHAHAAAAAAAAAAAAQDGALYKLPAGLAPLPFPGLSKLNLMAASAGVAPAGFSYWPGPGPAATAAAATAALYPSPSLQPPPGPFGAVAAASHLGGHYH
# In short: (§1)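 Each value of binding signal is a hexamer's read frequency for a factor divided by the same hexamer's frequency in the tag-only sample. Barcoded, bead-captured GST fusions of human transcription factors made in yeast were pooled with that sample and incubated with 200 nmole of a random double-stranded 16-mer DNA library in Tris/NaCl/DTT/glycerol buffer at room temperature for 30 min. Washing, 0.1% formaldehyde crosslinking, proximity ligation, PCR and Illumina NextSeq500 sequencing followed.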
# [2] = molecular target: ETV5 (Homo sapiens, UniProt P41161 1-510); settings: protein: recombinant; tags: N-terminal GST; dsDNA, one strand shown
# In short: as §1
# [3] = molecular target: HSF1 (Homo sapiens, UniProt Q00613 1-529); settings: protein: recombinant; tags: N-terminal GST; chain copies: 3; dsDNA, one strand shown
# In short: as §1
# [4] = molecular target: T2, SPIC (Homo sapiens, UniProt Q8N5J4 1-248); settings: protein: recombinant; tags: N-terminal GST; dsDNA, one strand shown
# T2 sequence: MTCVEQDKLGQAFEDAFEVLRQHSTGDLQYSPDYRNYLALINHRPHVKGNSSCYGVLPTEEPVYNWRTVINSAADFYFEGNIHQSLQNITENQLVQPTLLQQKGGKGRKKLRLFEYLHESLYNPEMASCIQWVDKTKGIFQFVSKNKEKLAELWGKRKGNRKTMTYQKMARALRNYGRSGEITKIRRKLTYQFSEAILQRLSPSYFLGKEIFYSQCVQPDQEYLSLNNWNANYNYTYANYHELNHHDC
# In short: as §1
# [5] = molecular target: ELF4 (Homo sapiens, UniProt Q99607 1-663); settings: protein: recombinant; tags: N-terminal GST; dsDNA, one strand shown
# In short: as §1
# [6] = molecular target: T3, ELK4 (Homo sapiens, UniProt P28324-2 1-405); settings: protein: recombinant; tags: N-terminal GST; dsDNA, one strand shown
# T3 sequence: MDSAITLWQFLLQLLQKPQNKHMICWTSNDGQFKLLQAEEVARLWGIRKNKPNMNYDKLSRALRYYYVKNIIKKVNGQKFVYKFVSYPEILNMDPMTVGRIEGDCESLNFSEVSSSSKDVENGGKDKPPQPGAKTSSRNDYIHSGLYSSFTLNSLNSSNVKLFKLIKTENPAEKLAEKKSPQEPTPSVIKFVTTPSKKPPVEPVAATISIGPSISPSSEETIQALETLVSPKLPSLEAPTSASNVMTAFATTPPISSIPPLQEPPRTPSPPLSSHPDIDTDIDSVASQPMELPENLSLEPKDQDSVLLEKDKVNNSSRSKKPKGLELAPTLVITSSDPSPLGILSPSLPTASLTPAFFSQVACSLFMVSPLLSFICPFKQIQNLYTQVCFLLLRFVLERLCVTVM
# In short: as §1
# [7] = molecular target: T4, ETV2 (Homo sapiens, UniProt O00321 1-342); settings: protein: recombinant; tags: N-terminal GST; dsDNA, one strand shown
# T4 sequence: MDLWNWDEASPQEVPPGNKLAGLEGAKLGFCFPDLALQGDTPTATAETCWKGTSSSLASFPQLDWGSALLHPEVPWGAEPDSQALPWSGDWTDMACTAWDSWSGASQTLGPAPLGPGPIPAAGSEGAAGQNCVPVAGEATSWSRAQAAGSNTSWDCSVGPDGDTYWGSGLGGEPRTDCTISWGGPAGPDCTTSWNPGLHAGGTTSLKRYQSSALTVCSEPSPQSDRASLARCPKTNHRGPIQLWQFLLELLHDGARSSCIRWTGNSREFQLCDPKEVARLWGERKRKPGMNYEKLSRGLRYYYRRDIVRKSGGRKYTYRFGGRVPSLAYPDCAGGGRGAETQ
# In short: as §1
# [8] = molecular target: T5, ELF3 (Homo sapiens, UniProt P78545 1-371); settings: protein: recombinant; tags: N-terminal GST; dsDNA, one strand shown
# T5 sequence: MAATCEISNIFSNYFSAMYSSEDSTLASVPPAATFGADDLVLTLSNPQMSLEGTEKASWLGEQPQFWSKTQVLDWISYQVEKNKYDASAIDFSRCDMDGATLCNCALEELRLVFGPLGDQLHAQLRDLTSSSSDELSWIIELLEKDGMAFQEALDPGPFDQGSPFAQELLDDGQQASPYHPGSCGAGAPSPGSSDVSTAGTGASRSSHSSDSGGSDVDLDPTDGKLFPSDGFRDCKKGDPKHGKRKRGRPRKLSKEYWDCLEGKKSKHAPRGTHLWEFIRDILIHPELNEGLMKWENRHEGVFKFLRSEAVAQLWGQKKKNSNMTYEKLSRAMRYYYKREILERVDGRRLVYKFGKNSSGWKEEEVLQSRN
# In short: as §1
# [9] = molecular target: CRX (Homo sapiens, UniProt O43186 1-299); settings: protein: recombinant; tags: N-terminal GST; dsDNA, one strand shown
# In short: as §1
# [10] = molecular target: ETV1 (Homo sapiens, UniProt P50549 1-477); settings: protein: recombinant; tags: N-terminal GST; dsDNA, one strand shown
# In short: as §1
# [11] = molecular target: T6, ERF (Homo sapiens, UniProt P50548 1-548); settings: protein: recombinant; tags: N-terminal GST; dsDNA, one strand shown
# T6 sequence: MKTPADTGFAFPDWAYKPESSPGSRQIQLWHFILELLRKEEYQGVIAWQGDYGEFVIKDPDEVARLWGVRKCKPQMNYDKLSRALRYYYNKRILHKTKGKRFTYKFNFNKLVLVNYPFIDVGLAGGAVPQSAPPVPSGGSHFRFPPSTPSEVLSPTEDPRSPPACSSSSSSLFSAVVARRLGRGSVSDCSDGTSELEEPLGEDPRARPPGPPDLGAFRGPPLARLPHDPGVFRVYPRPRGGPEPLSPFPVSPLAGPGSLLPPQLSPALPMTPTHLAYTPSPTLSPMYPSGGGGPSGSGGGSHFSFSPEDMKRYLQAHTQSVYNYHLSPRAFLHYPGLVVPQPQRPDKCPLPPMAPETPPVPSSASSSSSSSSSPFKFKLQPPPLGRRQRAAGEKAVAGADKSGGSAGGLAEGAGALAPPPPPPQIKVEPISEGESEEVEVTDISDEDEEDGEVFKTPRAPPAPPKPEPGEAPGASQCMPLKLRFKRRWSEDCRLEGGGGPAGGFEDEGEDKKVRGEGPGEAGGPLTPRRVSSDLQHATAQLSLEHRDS
# In short: as §1
# [12] = molecular target: T7, ETV3L (Homo sapiens, UniProt Q6ZN32 1-361); settings: protein: recombinant; tags: N-terminal GST; dsDNA, one strand shown
# T7 sequence: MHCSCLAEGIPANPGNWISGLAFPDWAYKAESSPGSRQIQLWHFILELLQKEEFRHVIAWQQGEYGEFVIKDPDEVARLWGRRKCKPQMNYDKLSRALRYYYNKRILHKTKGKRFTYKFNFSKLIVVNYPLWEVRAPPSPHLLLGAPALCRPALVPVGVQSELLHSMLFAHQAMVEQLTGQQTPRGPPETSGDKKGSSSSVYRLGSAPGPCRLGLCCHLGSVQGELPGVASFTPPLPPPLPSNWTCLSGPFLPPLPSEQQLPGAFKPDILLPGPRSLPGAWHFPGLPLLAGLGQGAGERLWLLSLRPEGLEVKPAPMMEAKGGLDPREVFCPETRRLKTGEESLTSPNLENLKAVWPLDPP
# In short: as §1
# [13] = molecular target: T8, ETS2 (Homo sapiens, UniProt P15036 1-469); settings: protein: recombinant; tags: N-terminal GST; dsDNA, one strand shown
# T8 sequence: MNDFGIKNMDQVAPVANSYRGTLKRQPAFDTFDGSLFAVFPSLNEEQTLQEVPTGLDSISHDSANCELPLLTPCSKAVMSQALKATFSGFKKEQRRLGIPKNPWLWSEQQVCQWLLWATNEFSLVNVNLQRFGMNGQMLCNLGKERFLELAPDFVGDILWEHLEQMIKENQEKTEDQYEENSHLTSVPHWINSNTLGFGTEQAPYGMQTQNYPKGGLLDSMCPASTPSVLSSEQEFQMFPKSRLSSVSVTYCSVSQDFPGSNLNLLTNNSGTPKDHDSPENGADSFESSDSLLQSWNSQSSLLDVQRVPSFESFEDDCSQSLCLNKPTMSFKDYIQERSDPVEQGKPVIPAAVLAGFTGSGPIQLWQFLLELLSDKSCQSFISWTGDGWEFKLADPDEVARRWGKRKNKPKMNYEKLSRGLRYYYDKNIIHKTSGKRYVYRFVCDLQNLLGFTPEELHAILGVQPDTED
# In short: as §1
# [14] = molecular target: T9, SPDEF (Homo sapiens, UniProt O95238 1-335); settings: protein: recombinant; tags: N-terminal GST; dsDNA, one strand shown
# T9 sequence: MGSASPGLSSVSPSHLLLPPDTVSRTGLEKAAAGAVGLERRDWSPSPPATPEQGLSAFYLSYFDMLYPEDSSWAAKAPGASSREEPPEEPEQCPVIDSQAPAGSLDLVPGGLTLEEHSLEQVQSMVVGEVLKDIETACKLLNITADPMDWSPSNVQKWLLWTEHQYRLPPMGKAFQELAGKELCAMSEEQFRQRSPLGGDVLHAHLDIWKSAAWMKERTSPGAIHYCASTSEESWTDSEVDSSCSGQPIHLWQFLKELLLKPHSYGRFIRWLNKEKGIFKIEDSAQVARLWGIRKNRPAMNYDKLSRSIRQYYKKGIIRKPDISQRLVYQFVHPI
# In short: as §1
# [15] = molecular target: T10, ETV7 (Homo sapiens, UniProt Q9Y603 1-341); settings: protein: recombinant; tags: N-terminal GST; dsDNA, one strand shown
# T10 sequence: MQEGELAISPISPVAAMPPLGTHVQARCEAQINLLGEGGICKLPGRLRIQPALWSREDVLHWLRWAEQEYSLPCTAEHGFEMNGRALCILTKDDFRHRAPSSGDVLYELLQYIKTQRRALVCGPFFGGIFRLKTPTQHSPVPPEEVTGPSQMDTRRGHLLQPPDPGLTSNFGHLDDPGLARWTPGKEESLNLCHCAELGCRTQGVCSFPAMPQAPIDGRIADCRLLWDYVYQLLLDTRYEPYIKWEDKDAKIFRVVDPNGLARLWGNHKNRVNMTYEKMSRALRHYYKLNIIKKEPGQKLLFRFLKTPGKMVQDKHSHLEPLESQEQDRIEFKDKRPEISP
# In short: as §1
# [16] = molecular target: T11, ELF5 (Homo sapiens, UniProt Q9UKW6-2 1-255); settings: protein: recombinant; tags: N-terminal GST; dsDNA, one strand shown
# T11 sequence: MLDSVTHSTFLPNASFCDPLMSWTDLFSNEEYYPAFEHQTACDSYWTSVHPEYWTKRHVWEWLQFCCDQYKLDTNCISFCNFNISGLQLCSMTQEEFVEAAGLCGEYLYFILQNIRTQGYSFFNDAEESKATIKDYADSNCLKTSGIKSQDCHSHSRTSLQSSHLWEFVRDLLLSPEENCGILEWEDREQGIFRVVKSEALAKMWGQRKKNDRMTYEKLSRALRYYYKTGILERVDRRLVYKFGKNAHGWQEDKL
# In short: as §1
# [17] = molecular target: T12, ETV3 (Homo sapiens, UniProt P41162-2 1-143); settings: protein: recombinant; tags: N-terminal GST; dsDNA, one strand shown
# T12 sequence: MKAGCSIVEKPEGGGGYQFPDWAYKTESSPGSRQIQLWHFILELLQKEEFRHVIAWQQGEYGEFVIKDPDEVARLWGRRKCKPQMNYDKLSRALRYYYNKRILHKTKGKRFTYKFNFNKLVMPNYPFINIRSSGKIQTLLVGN
# In short: as §1
# [18] = molecular target: ETV6 (Homo sapiens, UniProt P41212 1-452); settings: protein: recombinant; tags: N-terminal GST; dsDNA, one strand shown
# In short: as §1
# Chain of ETV1 (P50549 whole entry): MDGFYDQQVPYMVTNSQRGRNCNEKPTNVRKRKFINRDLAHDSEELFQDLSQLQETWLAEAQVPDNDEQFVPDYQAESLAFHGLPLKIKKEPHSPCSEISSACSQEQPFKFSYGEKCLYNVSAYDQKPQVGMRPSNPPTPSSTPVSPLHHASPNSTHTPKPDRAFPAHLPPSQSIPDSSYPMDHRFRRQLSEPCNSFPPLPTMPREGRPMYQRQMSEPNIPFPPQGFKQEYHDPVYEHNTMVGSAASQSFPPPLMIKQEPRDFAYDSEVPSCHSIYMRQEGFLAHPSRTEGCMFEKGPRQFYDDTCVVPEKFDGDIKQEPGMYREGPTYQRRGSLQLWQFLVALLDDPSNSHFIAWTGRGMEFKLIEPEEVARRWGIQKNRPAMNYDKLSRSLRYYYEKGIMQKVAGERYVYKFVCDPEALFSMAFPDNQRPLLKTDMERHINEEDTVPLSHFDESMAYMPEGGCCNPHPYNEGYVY
# Chain of ETV6 (P41212 whole entry): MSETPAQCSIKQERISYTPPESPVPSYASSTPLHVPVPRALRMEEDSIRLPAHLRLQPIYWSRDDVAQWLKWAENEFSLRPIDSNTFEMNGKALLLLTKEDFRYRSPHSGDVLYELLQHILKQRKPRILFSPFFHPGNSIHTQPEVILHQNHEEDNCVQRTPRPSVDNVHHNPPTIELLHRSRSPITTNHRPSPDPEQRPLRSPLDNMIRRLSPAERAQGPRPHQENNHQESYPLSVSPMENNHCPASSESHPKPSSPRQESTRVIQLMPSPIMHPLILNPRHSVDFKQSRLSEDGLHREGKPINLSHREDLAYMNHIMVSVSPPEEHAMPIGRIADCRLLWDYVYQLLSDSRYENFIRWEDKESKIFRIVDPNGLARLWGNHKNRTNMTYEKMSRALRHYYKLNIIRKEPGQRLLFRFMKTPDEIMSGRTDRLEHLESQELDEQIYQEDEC
# Chain of ELF4 (Q99607 whole entry): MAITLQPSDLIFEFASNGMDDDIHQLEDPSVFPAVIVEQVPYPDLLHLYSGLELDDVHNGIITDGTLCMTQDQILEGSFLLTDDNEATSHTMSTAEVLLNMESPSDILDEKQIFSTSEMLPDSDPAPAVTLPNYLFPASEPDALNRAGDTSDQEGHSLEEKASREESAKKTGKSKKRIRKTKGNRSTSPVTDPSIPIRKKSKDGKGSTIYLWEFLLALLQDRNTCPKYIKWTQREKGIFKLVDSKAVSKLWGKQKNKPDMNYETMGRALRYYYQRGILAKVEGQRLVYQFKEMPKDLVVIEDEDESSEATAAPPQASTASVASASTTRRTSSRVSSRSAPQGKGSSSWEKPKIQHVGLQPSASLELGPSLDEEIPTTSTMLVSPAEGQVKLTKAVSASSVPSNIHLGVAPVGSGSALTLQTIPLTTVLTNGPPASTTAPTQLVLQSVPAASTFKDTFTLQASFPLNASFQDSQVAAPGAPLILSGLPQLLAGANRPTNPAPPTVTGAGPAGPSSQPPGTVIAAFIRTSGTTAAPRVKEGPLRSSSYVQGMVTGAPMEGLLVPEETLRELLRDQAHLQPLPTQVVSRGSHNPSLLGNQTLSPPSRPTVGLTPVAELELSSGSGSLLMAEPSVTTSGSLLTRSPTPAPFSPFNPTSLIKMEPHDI
# Chain of HSF1 (Q00613 whole entry): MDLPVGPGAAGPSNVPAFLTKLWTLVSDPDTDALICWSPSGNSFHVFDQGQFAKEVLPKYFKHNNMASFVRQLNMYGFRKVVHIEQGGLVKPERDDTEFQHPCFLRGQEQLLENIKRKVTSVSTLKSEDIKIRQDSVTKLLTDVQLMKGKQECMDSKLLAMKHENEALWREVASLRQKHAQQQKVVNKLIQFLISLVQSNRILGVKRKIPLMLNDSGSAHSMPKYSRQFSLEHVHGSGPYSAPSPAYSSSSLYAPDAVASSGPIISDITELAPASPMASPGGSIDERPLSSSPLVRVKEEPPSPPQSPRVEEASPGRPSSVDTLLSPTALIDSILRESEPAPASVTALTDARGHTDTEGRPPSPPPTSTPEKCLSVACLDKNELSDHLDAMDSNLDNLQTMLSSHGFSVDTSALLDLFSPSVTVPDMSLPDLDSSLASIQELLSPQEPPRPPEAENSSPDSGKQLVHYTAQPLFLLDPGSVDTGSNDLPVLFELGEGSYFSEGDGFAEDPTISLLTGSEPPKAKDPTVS
# Chain of CRX (O43186 whole entry): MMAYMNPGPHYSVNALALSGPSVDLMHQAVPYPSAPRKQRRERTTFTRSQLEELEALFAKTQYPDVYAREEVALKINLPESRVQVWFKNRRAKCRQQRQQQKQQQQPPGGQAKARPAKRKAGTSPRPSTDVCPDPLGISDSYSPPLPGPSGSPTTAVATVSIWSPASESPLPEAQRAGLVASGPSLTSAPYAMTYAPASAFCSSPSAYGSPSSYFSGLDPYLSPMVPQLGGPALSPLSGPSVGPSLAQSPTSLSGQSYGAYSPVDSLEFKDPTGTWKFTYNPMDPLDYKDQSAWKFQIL
# Chain of ETV5 (P41161 whole entry): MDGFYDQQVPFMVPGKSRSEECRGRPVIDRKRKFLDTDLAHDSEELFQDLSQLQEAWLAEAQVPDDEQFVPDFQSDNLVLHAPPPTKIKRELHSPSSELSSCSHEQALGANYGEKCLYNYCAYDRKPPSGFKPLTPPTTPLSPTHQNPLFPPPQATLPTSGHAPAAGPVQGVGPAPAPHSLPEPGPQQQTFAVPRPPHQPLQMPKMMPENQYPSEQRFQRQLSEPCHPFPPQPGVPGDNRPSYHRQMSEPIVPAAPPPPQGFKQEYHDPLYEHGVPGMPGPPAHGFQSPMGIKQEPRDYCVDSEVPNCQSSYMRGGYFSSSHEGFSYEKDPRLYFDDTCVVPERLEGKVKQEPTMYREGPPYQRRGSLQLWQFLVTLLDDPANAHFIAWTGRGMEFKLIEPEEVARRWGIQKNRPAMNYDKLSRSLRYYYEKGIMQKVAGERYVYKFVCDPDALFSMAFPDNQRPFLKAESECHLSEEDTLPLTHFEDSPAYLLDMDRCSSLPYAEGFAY
sequence,measurement,setting,value
TTTTCG,binding signal,[1],"1.23 fold enrichment (6-mer frequency, TF over GST control)"
same,binding signal,[2],"1.27 fold enrichment (6-mer frequency, TF over GST control)"
same,binding signal,[3],"1.53 fold enrichment (6-mer frequency, TF over GST control)"
same,binding signal,[4],"1.11 fold enrichment (6-mer frequency, TF over GST control)"
same,binding signal,[5],"1.29 fold enrichment (6-mer frequency, TF over GST control)"
same,binding signal,[6],"1.08 fold enrichment (6-mer frequency, TF over GST control)"
same,binding signal,[7],"1.33 fold enrichment (6-mer frequency, TF over GST control)"
same,binding signal,[8],"1.11 fold enrichment (6-mer frequency, TF over GST control)"
same,binding signal,[9],"1.28 fold enrichment (6-mer frequency, TF over GST control)"
same,binding signal,[10],"1.2 fold enrichment (6-mer frequency, TF over GST control)"
same,binding signal,[11],"1.25 fold enrichment (6-mer frequency, TF over GST control)"
same,binding signal,[12],"1.41 fold enrichment (6-mer frequency, TF over GST control)"
same,binding signal,[13],"1.26 fold enrichment (6-mer frequency, TF over GST control)"
same,binding signal,[14],"1.16 fold enrichment (6-mer frequency, TF over GST control)"
same,binding signal,[15],"1.2 fold enrichment (6-mer frequency, TF over GST control)"
same,binding signal,[16],"1.3 fold enrichment (6-mer frequency, TF over GST control)"
same,binding signal,[17],"1.25 fold enrichment (6-mer frequency, TF over GST control)"
same,binding signal,[18],"1.09 fold enrichment (6-mer frequency, TF over GST control)"

# From publication PMC7862700, “An all-to-all approach to the identification of sequence-specific readers for epigenetic DNA modifications on cytosine”
